Test results from PMC7819943, “Rice protein-binding microarrays: a tool to detect cis-acting elements near promoter regions in rice”.
Over roughly 35,000 sequences, “fluorescence intensity (a.u.)” has its median near 10,000; the highest 2% begin near 52,000. The sample as a whole holds a higher share of the highest values than the screen did.

What follows are sequences tested against T1, OsWOX13 (Oryza sativa, UniProt Q5QMM3 1-267) (assay: protein-binding microarray (RPBM); PBS, 2% BSA, 51.3 ng/ul salmon testes DNA, 50 uM zinc acetate, 200 nM TF, 25 C, 1 h; high values mean tight binding). Conditions: protein: recombinant; tags: N-terminal polyhistidine and DsRed monomer fusion (pET32a); label: CyDye5-dUTP incorporated in the synthesized complementary strand; 3' TTTTT single-stranded linker to array surface; dsDNA, one strand shown.
T1 sequence: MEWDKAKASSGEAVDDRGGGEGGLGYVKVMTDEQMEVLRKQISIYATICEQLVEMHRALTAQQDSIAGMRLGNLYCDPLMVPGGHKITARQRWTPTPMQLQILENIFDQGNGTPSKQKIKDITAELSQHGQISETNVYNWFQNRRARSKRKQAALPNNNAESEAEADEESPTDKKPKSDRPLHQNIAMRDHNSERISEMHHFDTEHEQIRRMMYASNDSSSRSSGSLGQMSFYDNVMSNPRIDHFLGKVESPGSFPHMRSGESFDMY
How it was run: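 Using Ni–NTA, transcription factors fused N-terminally to polyhistidine and DsRed were purified after expression in E. coli BL21-CodonPlus. These were incubated at 200 nM with a blocked, double-stranded custom Agilent array for 1 h at 25 °C in a buffer containing 50 µM zinc acetate, and the array was washed. The binding signal is per-feature fluorescence intensity (arbitrary units) on an Axon 4000B scanner.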

Sequence | binding signal
TTTTAGTAAATTAATAAATATTTATTTTGTTATTTAATACCGGAGTCACCTAGTGCAG | 13200 fluorescence intensity (a.u.)
TCGATCTCCATTAATTATCCAACGACGACACGACGACGCACGGAGTCACCTAGTGCAG | 5720 fluorescence intensity (a.u.)
CGTCTACCGTGATTGTTTCGATACAATTGTGTGCAAGTTACGGAGTCACCTAGTGCAG | 21200 fluorescence intensity (a.u.)
TTGGGTGGCAATTATTAATCAGTCATGTCATTCAACTAGACGGAGTCACCTAGTGCAG | 11700 fluorescence intensity (a.u.)
ATAAAATTTAATATTAAATATGCATTTGAACAGCTATAAACGGAGTCACCTAGTGCAG | 6360 fluorescence intensity (a.u.)
ATTATTATAAATTATTTCCTCCGTTTCACAATGTAAGTCACGGAGTCACCTAGTGCAG | 5530 fluorescence intensity (a.u.)
TGGTGGTGGTGGTGGTAGGGTTAGGGGTAGGAGGGGTCTCCGGAGTCACCTAGTGCAG | 8890 fluorescence intensity (a.u.)
TTGACATAATATAATCATGTGATATCTTATTGTAAAGATTCGGAGTCACCTAGTGCAG | 10400 fluorescence intensity (a.u.)
CAAACTAATAATTTGGCTTTTGGCTTCTGCTGAAGCAAGTCGGAGTCACCTAGTGCAG | 4830 fluorescence intensity (a.u.)
TGTTTTGATTGTTTCTTATTACTCCCTCCGATTATAAATACGGAGTCACCTAGTGCAG | 25500 fluorescence intensity (a.u.)
TATATATATATATATATATATATATATATATATATAGACACGGAGTCACCTAGTGCAG | 7880 fluorescence intensity (a.u.)
GTGCAAGGATAATTGGTGATTATATTAGTGTATATTTAAGCGGAGTCACCTAGTGCAG | 18200 fluorescence intensity (a.u.)
GGAAAATGCTCTAATGATTGTTATGGAGTTTATCTGTAATCGGAGTCACCTAGTGCAG | 5570 fluorescence intensity (a.u.)
CTTATTATAAAGATTTAATTATAACAAATATAATGGTATGCGGAGTCACCTAGTGCAG | 4800 fluorescence intensity (a.u.)
TTTTGATGAAATAAACTATGAAAATCCTGTGAAATTCATGCGGAGTCACCTAGTGCAG | 7340 fluorescence intensity (a.u.)
CAAATTCCAATCATCTCCAAAACCACTTCGCAAATAAATTCGGAGTCACCTAGTGCAG | 17900 fluorescence intensity (a.u.)
CATAATTGAGTCTGATTGGCACAAACCTAGAGAACATGCCCGGAGTCACCTAGTGCAG | 65500 fluorescence intensity (a.u.)
TGTGTGTGTTTTAATTAATTAACATTTATATAAATATGAACGGAGTCACCTAGTGCAG | 14100 fluorescence intensity (a.u.)
ACTGATAACAAAATAATTTATAGGTAAAACTTTTAATATGCGGAGTCACCTAGTGCAG | 7340 fluorescence intensity (a.u.)
CATATTGACAGCTTTGTAATTGCATTTGACAGGTTCAACCCGGAGTCACCTAGTGCAG | 60500 fluorescence intensity (a.u.)
ATAACTAATATAATCGAACCTGCCTCACTTAATATGTGGCCGGAGTCACCTAGTGCAG | 4830 fluorescence intensity (a.u.)
GATCAATAATTGAATATATTTTAATAATAAATTTGTCTTGCGGAGTCACCTAGTGCAG | 55500 fluorescence intensity (a.u.)
TTCTAATTAGATTTGATAAAGTACTAATATTCATTTTGGTCGGAGTCACCTAGTGCAG | 63100 fluorescence intensity (a.u.)
